Where “and” joins values, the source holds several entries; their conditions need not be identical. Equal entries are not always repeated. Inconclusive results are not listed. Calls of active or inactive are those of the source. Unless noted, calls follow the shape of the dose curve; as a rule, active = well fitted curve in either direction with a large enough effect (not every such curve was filed as active); inconclusive = small, poorly fitted or top-dose-only effect, or another doubt; inactive = flat fitted curve, though single readings scatter.
Assay: Cell Viability - MRC5 (AID 434; calls by dose curve;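 also: potency is read from the fitted curve at half-maximal effect; cells exposed to compound for 40 hours at 37 °C; potency reflects cytotoxicity seen as loss of intracellular ATP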)
Details: MRC5 lung fibroblast viability, qHTS
Description: NIH Chemical Genomics Center [NCGC]
NIH Molecular Libraries Screening Centers Network [MLSCN]
National Institutes of Environmental Health Sciences [NIEHS]
National Toxicology Program [NTP]
We have developed a 1536-well cell-based assay for quantitative high throughput screening (qHTS) against a number of cell lines to determine in vitro cytotoxicity of small molecules. This particular assay uses the MRC5 cell line which is derived from normal human lung fibroblasts.
NCGC Assay Protocol Summary:
The CellTiter-Glo luminescent cell viability assay (Promega) is a homogeneous method to measure the number of viable cells in culture. The end point readout of this assay is based on quantitation of intracellular ATP, an indicator of metabolic activity, using the luciferase reaction. Luciferase catalyzes the oxidation of beetle Luciferin to oxyluciferin and light in the presence of ATP. The luminescent signal is proportional to amount of ATP present.
Using the CellTiter-Glo luminescent cell viability assay, the amount of cellular ATP was measured in the MRC5 cell line with complete culture medium following compound treatment for 40 hours. The assay was performed in opaque white Kalypsys 1536-well plates. In the screen, tamoxifen and doxorubicin were used as positive controls. Library compounds were measured for their ability to cause acute toxicity in the cell line, as reflected by a decrease in intracellular ATP levels, in a concentration-dependent manner. Data were normalized to the controls for basal activity (DMSO only) and 100% inhibition (100 uM tamoxifen). AC50 values were determined from concentration-response data modeled with the standard Hill equation.
qHTS protocol for CellTiter Glo MRC5 cellular assay
[Step] [Parameter] [Value] [Description]
1. Reagent; 5 uL; 1500 MRC5 cells/well
2. Time; 5 hr; 37 °C incubation
4. Controls; 23 nL; Tamoxifen 0.34 uM to 100 uM & Doxorubicin 0.02 nM to 100 uM
5. Time; 40 hr; 37 °C incubation
6. Reagent; 5 uL; CellTiter Glo reagent
7. Time; 20 min; Room Temperature
8. Detection; Luminescence; Viewlux plate reader
Keywords: cell viability, cytotoxicity, MRC5 cell line, luminescence, NTPHTS, NTPHTS_NCGC, NIEHS, EPA, DSSTox, MLSMR, MLSCN, NIH Roadmap, qHTS, NCGC

Compound | Potency
CN=C(NC#N)NCCSCc1nc[nH]c1C | > 92 µM (inactive)
COc1cc(Cc2cnc(N)nc2N)cc(OC)c1OC | > 92 µM (inactive)
NC(=O)N1c2ccccc2C=Cc2ccccc21 | > 92 µM (inactive)

Assay: NFAT Signaling Pathway (AID 444);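 also: carbachol stimulus at about its EC50 of 1 µM final; % is scaled to controls: 0 for no effect and ±100 for the full control effect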
Details: Jurkat NFAT-bla M1, carbachol, beta-lactamase ratio, 5 h; at 17.2 µM (top of the series)
Method in brief: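 Jurkat cells carrying an NFAT-driven β-lactamase reporter and co-transfected muscarinic M1 receptor were treated with compound plus carbachol (1 uM final, an EC50 level) for 5 h at 37 °C. CCF4 loading followed for 1 h at RT; 460/530 nm ratio gave %activity.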

Compound | activity change, negative = inhibition
CN/C(=C\[N+](=O)[O-])NCCSCc1ccc(CN(C)C)o1 | -7.07% (inactive)
CC(C)[N+](C)(CCOC(=O)C1c2ccccc2Oc2ccccc21)C(C)C | -48.1% (active) and -94.6% (active)
O=C1CC2(CCCC2)CC(=O)N1CCCCN1CCN(c2ncccn2)CC1 | -9.19% (inactive)
CCCN(CCC)C(=O)C(CCC(=O)O)NC(=O)c1ccccc1 (configuration not stated) | -1.88% (inactive)
COc1cc(Cc2cnc(N)nc2N)cc(OC)c1OC | -13.2% (inactive)
NC(=O)N1c2ccccc2C=Cc2ccccc21 | 3.6% (inactive)
CCCCNc1ccc(C(=O)OCCN(C)C)cc1 | -27.7% (inactive)
Fc1ccc(C(c2ccc(F)cc2)N2CCN(C/C=C/c3ccccc3)CC2)cc1 | -88.5% (active)
CCN(CC)CC(=O)Nc1c(C)cccc1C | -9.77% (inactive) and 9.98% (inactive) and -29.3% (inactive)
CCCCNc1c(C(=O)OCC)c(C)nc2c1cnn2CC | -22.8% (inactive)
COCCc1ccc(OCC(O)CNC(C)C)cc1 (configuration not stated) | -25.7% (inactive)
Cc1nnc(SCC2=C(C(=O)O)N3C(=O)[C@@H](NC(=O)Cn4cnnn4)[C@H]3SC2)s1 | -25% (inactive)
CCn1nc(C(=O)O)c(=O)c2cc3c(cc21)OCO3 | 0.808% (inactive) and 1.97% (inactive)
Cc1ccc(S(=O)(=O)NC(=O)NN2CCCCCC2)cc1 | -5.82% (inactive) and -2.02% (inactive)
COc1ccc2c(c1OC)C(=O)O[C@@H]2[C@H]1c2c(cc3c(c2OC)OCO3)CCN1C | -10.3% (inactive)
COCCOC(=O)C1=C(C)NC(C)=C(C(=O)OC(C)C)C1c1cccc([N+](=O)[O-])c1 (configuration not stated) | -7.25% (inactive)
CC(C)(Oc1ccc(CCNC(=O)c2ccc(Cl)cc2)cc1)C(=O)O | -9.97% (inactive) and 7.1% (inactive)

Same assay, conditions: Jurkat NFAT-bla M1, carbachol, beta-lactamase ratio, 5 h; at 38 µM (top of the series)

Compound | activity change, negative = inhibition
NCCCNCCSP(=O)(O)O | -0.295% (inactive)
CN=C(NC#N)NCCSCc1nc[nH]c1C | 6.95% (inactive)
CN/C(=C\[N+](=O)[O-])NCCSCc1ccc(CN(C)C)o1 | 1.99% (inactive)
CC(C)[N+](C)(CCOC(=O)C1c2ccccc2Oc2ccccc21)C(C)C | -63% (active)
CCN1CCc2nc(N)oc2CC1 | -7.89% (inactive)
O=C(CCCN1CCC(O)(c2cccc(C(F)(F)F)c2)CC1)c1ccc(F)cc1 | -2.13% (inactive)
COc1cc(Cc2cnc(N)nc2N)cc(OC)c1OC | -9.42% (inactive)
NC(=O)N1c2ccccc2C=Cc2ccccc21 | 3.87% (inactive)
FC(F)(F)c1ccccc1-n1ccnc1 | -3.5% (inactive)
CCN(CC)CC(=O)Nc1c(C)cccc1C | 0.823% (inactive)
CCCCNc1c(C(=O)OCC)c(C)nc2c1cnn2CC | -0.356% (inactive)
COC(=O)[C@@H](N)Cc1ccc(O)c(O)c1 | 5.8% (inactive)
CCn1nc(C(=O)O)c(=O)c2cc3c(cc21)OCO3 | 8.98% (inactive)
Cc1ccc(S(=O)(=O)NC(=O)NN2CCCCCC2)cc1 | -9.25% (inactive)
C[N+](C)(C)CCOC(=O)CCC(=O)OCC[N+](C)(C)C | 1.62% (inactive)
CSc1ccc(C(=O)c2[nH]c(=O)[nH]c2C)cc1 | -2.92% (inactive)
O=C(O)CN(CCOCCOCCN(CC(=O)O)CC(=O)O)CC(=O)O | 0.822% (inactive)
CN(C(=O)CCCOc1ccc2[nH]c(=O)ccc2c1)C1CCCCC1 | -14.2% (inactive)
Cc1ccc(=O)n(-c2ccccc2)c1 | 14.9% (inactive)
COc1cc2c(cc1OC)-c1cc(=Nc3c(C)cc(C)cc3C)n(C)c(=O)n1CC2 | -16.6% (inactive)

Assay: Stat Signaling Pathway (AID 446);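 also: ME-180 cervical cancer cells given 40 pM IL-6 alongside compound; SIE-controlled beta-lactamase reporter measured as 460/530 nm FRET emission ratio; % is scaled to controls: 0 for no effect and ±100 for the full control effect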
Details: ME-180 (cervical carcinoma) SIE beta-lactamase reporter, IL-6 stimulated, 5 h; series mostly up to 17.2 µM; activity, negative = inhibition: at the top concentration
Method in brief: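 Normalization used AC90 stimulation (300 pM IL-6) and AC90 inhibition (125 nM pan-JAK inhibitor at 40 pM IL-6). The underlying signal is SIE-driven beta-lactamase in ME-180 cells after 5 h IL-6 exposure with compound.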

Compound | activity, negative = inhibition | outcome
NCCCNCCSP(=O)(O)O | 27.3% [at 38 µM] (inactive) | –
CN=C(NC#N)NCCSCc1nc[nH]c1C | -2.27% [at 38 µM] (inactive) | –
CN/C(=C\[N+](=O)[O-])NCCSCc1ccc(CN(C)C)o1 | – | inactive
CC(C)[N+](C)(CCOC(=O)C1c2ccccc2Oc2ccccc21)C(C)C | – | inactive
c1cc(CN2CCCCC2)cc(OCCCNc2nc3ccccc3s2)c1 | -1.69% [at 38 µM] (inactive) | –
O=C1CC2(CCCC2)CC(=O)N1CCCCN1CCN(c2ncccn2)CC1 | – | inactive
Nc1nc(N)c2nc(-c3ccccc3)c(N)nc2n1 | – | inactive
CCCN(CCC)C(=O)C(CCC(=O)O)NC(=O)c1ccccc1 (configuration not stated) | 3.85% (inactive) | –
CCN1CCc2nc(N)oc2CC1 | 4.8% [at 38 µM] (inactive) | –
O=C(CCCN1CCC(O)(c2cccc(C(F)(F)F)c2)CC1)c1ccc(F)cc1 | -15.8% [at 38 µM] (inactive) | –
COc1cc(Cc2cnc(N)nc2N)cc(OC)c1OC | – | inactive
NC(=O)N1c2ccccc2C=Cc2ccccc21 | – | inactive
FC(F)(F)c1ccccc1-n1ccnc1 | -5.1% [at 38 µM] (inactive) | –
CCCCNc1ccc(C(=O)OCCN(C)C)cc1 | – | inactive
C[N+](C)(C)CCOC(N)=O | – | inactive
Fc1ccc(C(c2ccc(F)cc2)N2CCN(C/C=C/c3ccccc3)CC2)cc1 | -5.38% (inactive) | –

Compound | activity, negative = inhibition | outcome
COc1cc(C(=O)OCCCN2CCCN(CCCOC(=O)c3cc(OC)c(OC)c(OC)c3)CC2)cc(OC)c1OC | – | inactive
CCN(CC)CC(=O)Nc1c(C)cccc1C | – | inactive
CCCCNc1c(C(=O)OCC)c(C)nc2c1cnn2CC | – | inactive
COCCc1ccc(OCC(O)CNC(C)C)cc1 (configuration not stated) | -10.7% (inactive) | –
Cc1nnc(SCC2=C(C(=O)O)N3C(=O)[C@@H](NC(=O)Cn4cnnn4)[C@H]3SC2)s1 | 6.5% (inactive) | –
COC(=O)[C@@H](N)Cc1ccc(O)c(O)c1 | -16.7% [at 38 µM] (inactive) | –
CCn1nc(C(=O)O)c(=O)c2cc3c(cc21)OCO3 | 6.79% (inactive) | –
Cc1ccc(S(=O)(=O)NC(=O)NN2CCCCCC2)cc1 | – | inactive
C[N+](C)(C)CCOC(=O)CCC(=O)OCC[N+](C)(C)C | -8.19% [at 38 µM] (inactive) | –
CSc1ccc(C(=O)c2[nH]c(=O)[nH]c2C)cc1 | 6.31% [at 38 µM] (inactive) | –
COc1ccc2c(c1OC)C(=O)O[C@@H]2[C@H]1c2c(cc3c(c2OC)OCO3)CCN1C | -5.56% (inactive) | –
O=C(O)CN(CCOCCOCCN(CC(=O)O)CC(=O)O)CC(=O)O | 31.4% [at 38 µM] (inactive) | –
CN(C(=O)CCCOc1ccc2[nH]c(=O)ccc2c1)C1CCCCC1 | -3.71% [at 38 µM] (inactive) | –
Cc1ccc(=O)n(-c2ccccc2)c1 | 12.1% [at 38 µM] (inactive) | –
COCCOC(=O)C1=C(C)NC(C)=C(C(=O)OC(C)C)C1c1cccc([N+](=O)[O-])c1 (configuration not stated) | -3.91% (inactive) | –
CC(C)(Oc1ccc(CCNC(=O)c2ccc(Cl)cc2)cc1)C(=O)O | – | inactive

Reference: PubChem BioAssay (NCATS)
